Test results reported in PubChem BioAssay (NCI).
Compounds without any hit were thinned out: in the full panel of roughly 83,000, 20% have a hit.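 In brief: 96-well plates, 48 h treatment, single concentration, percent growth endpoint.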 Active and inactive are the calls of the source. The calls were made as follows: active = growth percent below 10; inactive = the rest.

How the values were obtained:
Assay in all cases: NCI-60 one-dose screen, 48 h (100 = growth as untreated, 0 = no growth, -100 = all killed)
Details in all cases: 10 µM unless noted
HCT-15 colon = system: HCT-15 colon
HT29 colon = system: HT29 colon
SNB-75 CNS = system: SNB-75 CNS
SNB-19 CNS = system: SNB-19 CNS
U251 CNS = system: U251 CNS
PC-3 prostate = system: PC-3 prostate
SK-MEL-5 melanoma = system: SK-MEL-5 melanoma
UACC-62 melanoma = system: UACC-62 melanoma
LOX IMVI melanoma = system: LOX IMVI melanoma
SK-MEL-28 melanoma = system: SK-MEL-28 melanoma
SK-MEL-2 melanoma = system: SK-MEL-2 melanoma
EKVX NSCLC = system: EKVX NSCLC
SN12C renal = system: SN12C renal
UO-31 renal = system: UO-31 renal
TK-10 renal = system: TK-10 renal
ACHN renal = system: ACHN renal
CAKI-1 renal = system: CAKI-1 renal
A498 renal = system: A498 renal
CCRF-CEM leukemia = system: CCRF-CEM leukemia
MOLT-4 leukemia = system: MOLT-4 leukemia

Measured: growth

COc1cc(-c2cc(-c3ccc(N(C)C)cc3)nc(N3CCOCC3)c2C#N)cc(OC)c1OC
inactive: HCT-15 colon 44.1% | HT29 colon 12.1% | SNB-75 CNS 25.3% | SNB-19 CNS 45% | U251 CNS 24.2% | PC-3 prostate 44.4% | SK-MEL-28 melanoma 65.4% | SK-MEL-2 melanoma 34.5% | EKVX NSCLC 51.2% | SN12C renal 53.4% | UO-31 renal 54.8% | TK-10 renal 38.4% | ACHN renal 46.1% | CAKI-1 renal 29.8% | A498 renal 75.5% | CCRF-CEM leukemia 30.3%
active: SK-MEL-5 melanoma 3.48% | UACC-62 melanoma -39% | LOX IMVI melanoma -58.6%

COc1ccc2nc(-c3ccc(-c4noc(-c5cc(OC)c(OC)c(OC)c5)n4)cc3)[nH]c2c1
inactive: HCT-15 colon 30.2% | HT29 colon 20.2% | SNB-75 CNS 35.4% | SNB-19 CNS 76.8% | U251 CNS 25.1% | PC-3 prostate 95.2% | SK-MEL-5 melanoma 45% | UACC-62 melanoma 99.8% | LOX IMVI melanoma 67.5% | SK-MEL-28 melanoma 51.3% | SK-MEL-2 melanoma 99.2% | EKVX NSCLC 91.9% | SN12C renal 80.7% | UO-31 renal 108% | TK-10 renal 102% | ACHN renal 97.9% | CAKI-1 renal 96.5% | A498 renal 101%

COc1cc(C2=NN(C(C)=O)C(c3cc(OC)c(OC)c(OC)c3)C2)ccc1O (stereo not given)
inactive: SNB-19 CNS 34.9% | PC-3 prostate 13.1% | UACC-62 melanoma 15.3% | LOX IMVI melanoma 34.7% | SK-MEL-28 melanoma 68.2% | SK-MEL-2 melanoma 37.9% | EKVX NSCLC 34.8% | SN12C renal 34.2% | UO-31 renal 31.8% | TK-10 renal 47.5% | ACHN renal 30.5% | CAKI-1 renal 46.4%
active: HCT-15 colon 4.31% | HT29 colon 8.21% | SNB-75 CNS 4.64% | U251 CNS 7.85% | SK-MEL-5 melanoma 6.65% | A498 renal -14.4% | CCRF-CEM leukemia -16.5% | MOLT-4 leukemia 0.196%

COc1cc(C2C3=C(COC3=O)N(CCO)c3cc4c(cc32)CCC4)cc(OC)c1OC (stereo not given)
active: HT29 colon 2.19% | SNB-19 CNS -12.9% | U251 CNS 7.16% | SK-MEL-5 melanoma -60.3% | SK-MEL-2 melanoma 6.85% | A498 renal -20.4%
inactive: HCT-15 colon 10.9% | SNB-75 CNS 61.3% | PC-3 prostate 21.3% | UACC-62 melanoma 31.2% | LOX IMVI melanoma 21.6% | SK-MEL-28 melanoma 54.3% | EKVX NSCLC 29.6% | SN12C renal 23.9% | UO-31 renal 31.9% | TK-10 renal 55.3% | ACHN renal 26.1% | CAKI-1 renal 28.7%

N#C/C(=C\c1ccccn1)c1nc2cc(Cl)ccc2s1
active: SNB-75 CNS 8.52%
inactive: HCT-15 colon 63.5% | HT29 colon 86.4% | SNB-19 CNS 85.9% | U251 CNS 73.8% | PC-3 prostate 44.1% | SK-MEL-5 melanoma 83.7% | UACC-62 melanoma 68.1% | LOX IMVI melanoma 72.7% | SK-MEL-28 melanoma 101% | SK-MEL-2 melanoma 95.9% | EKVX NSCLC 56% | SN12C renal 64.7% | UO-31 renal 44.3% | TK-10 renal 119% | ACHN renal 75.8% | CAKI-1 renal 66.5% | A498 renal 64.6% | CCRF-CEM leukemia 63.9% | MOLT-4 leukemia 75.6%

COc1ccc(C(=O)C2C(C#N)C(C#N)C3c4ccccc4C=CN23)cc1 (stereo not given)
inactive: HCT-15 colon 94.5% | HT29 colon 84.4% | SNB-75 CNS 74.8% | SNB-19 CNS 85.4% | U251 CNS 93.6% | PC-3 prostate 84.7% | SK-MEL-5 melanoma 84.2% | UACC-62 melanoma 63% | LOX IMVI melanoma 87.8% | SK-MEL-28 melanoma 98.9% | SK-MEL-2 melanoma 88.5% | EKVX NSCLC 84.2% | SN12C renal 80.9% | UO-31 renal 60.7% | TK-10 renal 131% | ACHN renal 91.3% | CAKI-1 renal 72.4% | A498 renal 80.9% | CCRF-CEM leukemia 82.5% | MOLT-4 leukemia 95.6%

N#CC1C(C#N)C2c3ccccc3C=CN2C1C(=O)c1ccc(Br)cc1 (stereo not given)
inactive: HCT-15 colon 95.9% | HT29 colon 86.8% | SNB-75 CNS 90.5% | SNB-19 CNS 91.2% | U251 CNS 100% | PC-3 prostate 94% | SK-MEL-5 melanoma 90.8% | UACC-62 melanoma 98.4% | LOX IMVI melanoma 92.2% | SK-MEL-28 melanoma 102% | SK-MEL-2 melanoma 98.3% | EKVX NSCLC 93% | SN12C renal 88.6% | UO-31 renal 99.2% | TK-10 renal 111% | ACHN renal 90.3% | CAKI-1 renal 89.8% | A498 renal 101% | CCRF-CEM leukemia 99.2% | MOLT-4 leukemia 102%

COc1ccc(C(=O)c2cc(OC)c(OC)c(OC)c2)cc1O
active: HCT-15 colon 3.56% | SNB-75 CNS -0.83% | SK-MEL-5 melanoma -59.7% | CCRF-CEM leukemia 5.92%
inactive: HT29 colon 14.7% | SNB-19 CNS 28.5% | U251 CNS 20.5% | PC-3 prostate 20.4% | UACC-62 melanoma 45.2% | LOX IMVI melanoma 15.4% | SK-MEL-28 melanoma 57.6% | SK-MEL-2 melanoma 59.6% | EKVX NSCLC 43.8% | SN12C renal 15.2% | UO-31 renal 32.7% | TK-10 renal 65.3% | ACHN renal 25.6% | CAKI-1 renal 37.2% | A498 renal 75% | MOLT-4 leukemia 15.4%

CCc1ccc(-c2cn3ccnc3c(-c3ccc4ncn(Cc5ccccc5)c4c3)n2)cc1
inactive: HCT-15 colon 25.3% | HT29 colon 31.2% | SNB-75 CNS 70.7% | SNB-19 CNS 79.1% | U251 CNS 53.9% | PC-3 prostate 49.6% | SK-MEL-5 melanoma 52.1% | UACC-62 melanoma 75.1% | LOX IMVI melanoma 49.8% | SK-MEL-28 melanoma 80.9% | SK-MEL-2 melanoma 85.2% | EKVX NSCLC 60.3% | SN12C renal 77.5% | UO-31 renal 42.2% | TK-10 renal 84.5% | ACHN renal 55.3% | CAKI-1 renal 52.1% | A498 renal 105% | CCRF-CEM leukemia 50.3% | MOLT-4 leukemia 45.8%

O=C(O)c1ccc2c(c1)C(=O)N(Cc1ccccc1)C2=O
inactive: HCT-15 colon 99.9% | HT29 colon 99.9% | SNB-75 CNS 94.2% | SNB-19 CNS 95.1% | U251 CNS 92.7% | PC-3 prostate 96.2% | SK-MEL-5 melanoma 99.7% | UACC-62 melanoma 97.9% | LOX IMVI melanoma 95.7% | SK-MEL-28 melanoma 110% | SK-MEL-2 melanoma 106% | EKVX NSCLC 99.8% | SN12C renal 98.2% | UO-31 renal 83% | TK-10 renal 91.1% | ACHN renal 99.9% | CAKI-1 renal 99.3% | A498 renal 85.4% | CCRF-CEM leukemia 92.6% | MOLT-4 leukemia 98.5%

COc1ccc(Cc2cnc(NC(=O)c3ccc4c(c3)OCCO4)s2)cc1
active: HCT-15 colon 7.26% | HT29 colon 2.59% | SK-MEL-5 melanoma -39.3% | A498 renal -6.31%
inactive: SNB-75 CNS 17.9% | SNB-19 CNS 37.7% | U251 CNS 12.3% | PC-3 prostate 23.4% | UACC-62 melanoma 48.1% | LOX IMVI melanoma 29.3% | SK-MEL-28 melanoma 68.6% | SK-MEL-2 melanoma 39.3% | EKVX NSCLC 37.7% | SN12C renal 30.7% | UO-31 renal 54.8% | TK-10 renal 41% | ACHN renal 27.9% | CAKI-1 renal 27.8% | CCRF-CEM leukemia 13.5% | MOLT-4 leukemia 11.6%

N#CC1C(C#N)C(C(=O)c2ccc(Br)cc2)N2c3ccccc3C=CC12 (stereo not given)
inactive: HCT-15 colon 23.7% | HT29 colon 37.4% | SNB-75 CNS 12% | SNB-19 CNS 80.4% | U251 CNS 84.6% | PC-3 prostate 76.8% | SK-MEL-5 melanoma 61.3% | UACC-62 melanoma 63% | LOX IMVI melanoma 78.7% | SK-MEL-28 melanoma 95.7% | SK-MEL-2 melanoma 104% | EKVX NSCLC 63.9% | SN12C renal 76.1% | UO-31 renal 48% | TK-10 renal 106% | ACHN renal 89.4% | CAKI-1 renal 50.7% | A498 renal 67.7% | CCRF-CEM leukemia 84.9% | MOLT-4 leukemia 92.7%

CCOC(=O)c1cc(C#N)n2ccc3ccccc3c12
inactive: HCT-15 colon 96.6% | HT29 colon 101% | SNB-75 CNS 76.2% | SNB-19 CNS 92.7% | U251 CNS 96.9% | PC-3 prostate 102% | SK-MEL-5 melanoma 97.4% | UACC-62 melanoma 91.5% | LOX IMVI melanoma 95.7% | SK-MEL-28 melanoma 106% | SK-MEL-2 melanoma 106% | EKVX NSCLC 90.9% | SN12C renal 94.5% | UO-31 renal 101% | TK-10 renal 91.3% | ACHN renal 109% | CAKI-1 renal 90.2% | A498 renal 88% | CCRF-CEM leukemia 98.8% | MOLT-4 leukemia 96.2%

C=C1C(=O)O[C@H]2[C@H]1CC/C(CNS(=O)(=O)c1cccc3ccccc13)=C\CC[C@@]1(C)O[C@@H]21
inactive: SNB-75 CNS 66.5% | SNB-19 CNS 67.2% | U251 CNS 53.1% | PC-3 prostate 45.7% | SK-MEL-5 melanoma 41.4% | UACC-62 melanoma 29% | LOX IMVI melanoma 14.3% | SK-MEL-2 melanoma 59.4% | EKVX NSCLC 59.4% | SN12C renal 11.9% | UO-31 renal 21.9% | CAKI-1 renal 34.5% | A498 renal 70.9%
active: HCT-15 colon -25% | HT29 colon -3.2% | SK-MEL-28 melanoma 2.74% | TK-10 renal 8.61% | ACHN renal 3.67% | CCRF-CEM leukemia 1.32% | MOLT-4 leukemia 6.51%

COc1ccc(/C=C/c2nc(Nc3ccc(Cl)cc3)c3ccccc3n2)cc1
inactive: HCT-15 colon 34.8% | HT29 colon 48.3% | SNB-75 CNS 61.7% | SNB-19 CNS 64.4% | U251 CNS 45.7% | PC-3 prostate 54.5% | SK-MEL-5 melanoma 69.7% | UACC-62 melanoma 14.3% | LOX IMVI melanoma 18.4% | SK-MEL-28 melanoma 90.2% | SK-MEL-2 melanoma 89.2% | EKVX NSCLC 81.8% | SN12C renal 38.5% | UO-31 renal 34.3% | TK-10 renal 70.8% | ACHN renal 49.4% | CAKI-1 renal 56.5% | A498 renal 16.6% | MOLT-4 leukemia 32.1%
active: CCRF-CEM leukemia 8.06%
